# Measurements published in PubChem BioAssay AID1159580 (chemical genetic matrix, 2015).
# The whole screen tested about 5,500 compounds, of which about 2,000 (36%) were called active. About 18% were inconclusive and are not listed. The list shows a part of the results. Unmarked numbers belong to inactive results. Cut-off read from the data, not from the text of the source: active = normalized growth mostly below about 0.91 (no sharp cut-off); inconclusive = no clear call, values can overlap the other calls; inactive = mostly above about 0.92.
# Test: chemical genetic growth profiling, strain panel (AID 1159580);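 note: tested at 20 µM; growth read once vehicle control cultures reached saturation at 30 °C; 1 = growth at the plate median or of vehicle wells; lower values mean less growth of the strain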
# Details: growth OD
compound,measurement,setting,value
CC(C)=CCc1c2c(c3occ(-c4ccc(O)c(O)c4)c(=O)c3c1O)C=CC(C)(C)O2,normalized growth,"S. cerevisiae deletion strains, locus YKL009W, strain mrt4, hits give low values",0.867 (active)
same,normalized growth,"S. cerevisiae deletion strains, locus YKL068W, hits give low values",1
same,normalized growth,"S. cerevisiae deletion strains, locus YKL085W, strain MDH1 (second series), hits give low values",0.947
same,normalized growth,"S. cerevisiae deletion strains, locus YKL085W, strain MDH1, hits give low values",0.947
same,normalized growth,"S. cerevisiae deletion strains, locus YKL160W, strain elf1, hits give low values",0.957
same,normalized growth,"S. cerevisiae deletion strains, locus YKR001C, strain vps1, hits give low values",0.578 (active)
same,normalized growth,"S. cerevisiae deletion strains, locus YKR026C, strain gcn3, hits give low values",0.994
same,normalized growth,"S. cerevisiae deletion strains, locus YKR091W, strain srl3, hits give low values",0.997
same,normalized growth,"S. cerevisiae deletion strains, locus YLL001W, strain dnm1, hits give low values",0.959
same,normalized growth,"S. cerevisiae deletion strains, locus YLL026W, hits give low values",0.985
same,normalized growth,"S. cerevisiae deletion strains, locus YLL041C, strain sdh2, hits give low values",0.993
same,normalized growth,"S. cerevisiae deletion strains, locus YLR027C, strain aat2, hits give low values",0.935
same,normalized growth,"S. cerevisiae deletion strains, locus YLR039C, strain RIC1, hits give low values",0.235 (active)
same,normalized growth,"S. cerevisiae deletion strains, locus YLR058C, strain SHM2, hits give low values",0.239 (active)
same,normalized growth,"S. cerevisiae deletion strains, locus YLR102C, strain apc9, hits give low values",0.957
same,normalized growth,"S. cerevisiae deletion strains, locus YLR113W, strain HOG1, hits give low values",0.868
same,normalized growth,"S. cerevisiae deletion strains, locus YLR221C, strain rsa3, hits give low values",0.905 (active)
same,normalized growth,"S. cerevisiae deletion strains, locus YLR258W, strain gsy2, hits give low values",0.935
same,normalized growth,"S. cerevisiae deletion strains, locus YLR262C, strain YPT6 (second series), hits give low values",0.995
same,normalized growth,"S. cerevisiae deletion strains, locus YLR262C, strain YPT6, hits give low values",0.298 (active)
same,normalized growth,"S. cerevisiae deletion strains, locus YLR268W, strain sec22, hits give low values",0.495 (active)
same,normalized growth,"S. cerevisiae deletion strains, locus YLR320W, strain mms22, hits give low values",0.931
same,normalized growth,"S. cerevisiae deletion strains, locus YLR330W, strain CHS5, hits give low values",0.36 (active)
same,normalized growth,"S. cerevisiae deletion strains, locus YLR342W, strain FKS1 (second series), hits give low values",0.195 (active)
same,normalized growth,"S. cerevisiae deletion strains, locus YLR342W, strain FKS1, hits give low values",0.959
same,normalized growth,"S. cerevisiae deletion strains, locus YLR357W, strain rsc2, hits give low values",0.873
same,normalized growth,"S. cerevisiae deletion strains, locus YLR370C, strain arc18, hits give low values",0.947
same,normalized growth,"S. cerevisiae deletion strains, locus YLR371W, strain rom2, hits give low values",0.447 (active)
same,normalized growth,"S. cerevisiae deletion strains, locus YLR384C, strain iki3, hits give low values",0.98
same,normalized growth,"S. cerevisiae deletion strains, locus YLR418C, strain cdc73, hits give low values",0.252 (active)
same,normalized growth,"S. cerevisiae deletion strains, locus YML016C, strain PPZ1, hits give low values",0.174 (active)
same,normalized growth,"S. cerevisiae deletion strains, locus YML032C, strain rad52, hits give low values",0.812 (active)
same,normalized growth,"S. cerevisiae deletion strains, locus YML120C, strain ndi1, hits give low values",0.956
same,normalized growth,"S. cerevisiae deletion strains, locus YML124C, strain tub3, hits give low values",0.849 (active)
same,normalized growth,"S. cerevisiae deletion strains, locus YMR058W, strain fet3, hits give low values",0.755 (active)
same,normalized growth,"S. cerevisiae deletion strains, locus YMR078C, strain ctf18, hits give low values",0.929
same,normalized growth,"S. cerevisiae deletion strains, locus YMR125W, strain sto1, hits give low values",1.01
same,normalized growth,"S. cerevisiae deletion strains, locus YMR129W, hits give low values",0.981
same,normalized growth,"S. cerevisiae deletion strains, locus YMR205C, strain PFK2, hits give low values",0.957
same,normalized growth,"S. cerevisiae deletion strains, locus YMR223W, strain ubp8, hits give low values",0.72 (active)
same,normalized growth,"S. cerevisiae deletion strains, locus YMR231W, strain pep5, hits give low values",0.984
same,normalized growth,"S. cerevisiae deletion strains, locus YMR307W, strain GAS1, hits give low values",0.396 (active)
same,normalized growth,"S. cerevisiae deletion strains, locus YNL067W, strain RPL9B, hits give low values",0.427 (active)
same,normalized growth,"S. cerevisiae deletion strains, locus YNL071W, strain lat1, hits give low values",0.942
same,normalized growth,"S. cerevisiae deletion strains, locus YNL128W, strain TEP1, hits give low values",0.202 (active)
same,normalized growth,"S. cerevisiae deletion strains, locus YNL153C, strain GIM3, hits give low values",0.388 (active)
same,normalized growth,"S. cerevisiae deletion strains, locus YNL183C, strain NPR1, hits give low values",0.885
same,normalized growth,"S. cerevisiae deletion strains, locus YNL209W, strain ssb2, hits give low values",0.883 (active)
same,normalized growth,"S. cerevisiae deletion strains, locus YNL233W, strain BNI4, hits give low values",0.401 (active)
same,normalized growth,"S. cerevisiae deletion strains, locus YNL248C, strain rpa49, hits give low values",1
same,normalized growth,"S. cerevisiae deletion strains, locus YNL250W, strain rad50, hits give low values",0.966
same,normalized growth,"S. cerevisiae deletion strains, locus YNL271C, strain bni1, hits give low values",0.943
same,normalized growth,"S. cerevisiae deletion strains, locus YNL298W, strain CLA4, hits give low values",0.922
same,normalized growth,"S. cerevisiae deletion strains, locus YNL307C, strain MCK1, hits give low values",0.546 (active)
same,normalized growth,"S. cerevisiae deletion strains, locus YNL322C, strain KRE1 (second series), hits give low values",0.969
same,normalized growth,"S. cerevisiae deletion strains, locus YNL322C, strain KRE1, hits give low values",0.339 (active)
same,normalized growth,"S. cerevisiae deletion strains, locus YNR049C, strain mso1, hits give low values",0.985
same,normalized growth,"S. cerevisiae deletion strains, locus YNR052C, strain pop2, hits give low values",0.682 (active)
same,normalized growth,"S. cerevisiae deletion strains, locus YOL006C, strain TOP1, hits give low values",0.142 (active)
same,normalized growth,"S. cerevisiae deletion strains, locus YOL012C, strain htz1",0.238
same,normalized growth,"S. cerevisiae deletion strains, locus YOL147C, strain pex11, hits give low values",0.634 (active)
same,normalized growth,"S. cerevisiae deletion strains, locus YOR001W, strain rrp6, hits give low values",0.952
same,normalized growth,"S. cerevisiae deletion strains, locus YOR061W, strain CKA2, hits give low values",0.257 (active)
same,normalized growth,"S. cerevisiae deletion strains, locus YOR069W, strain VPS5, hits give low values",0.546 (active)
same,normalized growth,"S. cerevisiae deletion strains, locus YOR070C, strain gyp1, hits give low values",0.951
same,normalized growth,"S. cerevisiae deletion strains, locus YOR080W, strain dia2, hits give low values",0.961
same,normalized growth,"S. cerevisiae deletion strains, locus YOR083W, strain WHI5, hits give low values",0.937
same,normalized growth,"S. cerevisiae deletion strains, locus YOR106W, strain vam3, hits give low values",0.856 (active)
same,normalized growth,"S. cerevisiae deletion strains, locus YOR136W, strain idh2, hits give low values",0.837 (active)
same,normalized growth,"S. cerevisiae deletion strains, locus YOR144C, strain elg1, hits give low values",0.723 (active)
same,normalized growth,"S. cerevisiae deletion strains, locus YOR184W, strain ser1, hits give low values",0.548 (active)
same,normalized growth,"S. cerevisiae deletion strains, locus YOR231W, strain MKK1, hits give low values",0.917
same,normalized growth,"S. cerevisiae deletion strains, locus YOR265W, strain rbl2, hits give low values",0.977
same,normalized growth,"S. cerevisiae deletion strains, locus YOR270C, strain vph1, hits give low values",0.925
same,normalized growth,"S. cerevisiae deletion strains, locus YOR290C, strain snf2, hits give low values",0.93
same,normalized growth,"S. cerevisiae deletion strains, locus YOR316C, strain cot1, hits give low values",0.848 (active)
same,normalized growth,"S. cerevisiae deletion strains, locus YPL051W, strain arl3, hits give low values",0.913 (active)
same,normalized growth,"S. cerevisiae deletion strains, locus YPL055C, strain LGE1, hits give low values",0.203 (active)
same,normalized growth,"S. cerevisiae deletion strains, locus YPL078C, strain atp4, hits give low values",0.957
same,normalized growth,"S. cerevisiae deletion strains, locus YPL106C, strain sse1, hits give low values",0.919
same,normalized growth,"S. cerevisiae deletion strains, locus YPL240C, strain hsp82, hits give low values",0.984
same,normalized growth,"S. cerevisiae deletion strains, locus YPL256C, strain CLN2, hits give low values",0.921
same,normalized growth,"S. cerevisiae deletion strains, locus YPR119W, strain clb2, hits give low values",0.965
same,normalized growth,"S. cerevisiae deletion strains, locus YPR141C, strain kar3, hits give low values",0.985
same,normalized growth,"S. cerevisiae deletion strains, locus YPR163C, strain tif3, hits give low values",0.735 (active)
same,normalized growth,"S. cerevisiae deletion strains, locus YPR167C, strain met16, hits give low values",0.739 (active)
same,normalized growth,"S. cerevisiae deletion strains, strain wtn01, hits give low values",0.533 (active)
same,normalized growth,"S. cerevisiae strains, strain wild type, hits give low values",0.173 (active)
